A selection: hits, their analogues and other compounds. The true share with any hit is near 4.6%.
SKKanGAS inh: blocks kanamycin growth of S. pyogenes SKKanGAS strain; BacTiter-Glo, 6 h; inhibition, % at 7.5 µM; 1.3% of 300,000 active; AID 1662;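 active = mean replicate score, as percent of positive control median, at least 50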;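 note: strain carries kanamycin resistance gene driven by streptokinase promoter and grows in 40 µg/ml kanamycin; loss of luminescence reflects streptokinase promoter inhibition or plain growth inhibition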
tim10-1 inh: tim10-1 yeast growth inhibition; 2.2% of 330,000 active; inhibition, % at 20 µM; S. cerevisiae tim10-1 ts strain growth, BacTiter-Glo, 24 h;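 active = inhibition of at least 40%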;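 note: mutant grown at 25 °C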
tim23-1 inh: inhibits growth of tim23-1 mutant yeast; S. cerevisiae tim23-1 growth, BacTiter-Glo luminescence, 24 h; inhibition, % at 20 µM; 1.3% of 330,000 active; AID 463212;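 active = growth inhibition of the mutant yeast at or above 50%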;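 note: temperature-sensitive mutant grown at 25 °C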
TIM10 inh: TIM10 yeast growth inhibition. AID 463195. inhibition, % at 10 µM. 1.4% of 330,000 active. S. cerevisiae TIM10 strain growth, BacTiter-Glo luminescence, 24 h;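 active = inhibition of 40% or more at the single tested concentration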;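 note: wild-type TIM10 isogenic control strain grown at permissive 25 °C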
PfHsp90 yeast 2: reduces growth (ATP signal) of yeast expressing P. falciparum Hsp90; inhibition, % at 9.4 µM; S. cerevisiae expressing PfHsp90, BacTiter-Glo ATP, 48 h; yeast lacking PDR1 and PDR3 efflux regulators; 0.32% of 310,000 active;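 active = every replicate shows inhibition above about 80%, whatever the replicate mean, limit read from the data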
V-ATPase pH: alters yeast V-ATPase proton transport; S. cerevisiae, pHLuorin cytosolic pH fluorescence; response, % at 10 µM; 0.37% of 350,000 active; AID 504577; in the data active = response mostly above about 7.3%, no sharp cut-off; inactive = mostly below about 5.4%; note: actives read high
tim10-1 confirm: confirmation of tim10-1 mutant yeast growth inhibitors | S. cerevisiae tim10-1 ts strain growth, BacTiter-Glo, 24 h | AID 463213 | inhibition, % at 20 µM | 56% of 7,400 active | shares compounds with tim10-1 inh;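 active = inhibition of yeast growth at or above a set limit in either of two repeat tests at 20 µM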;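 note: tim10-1 mutant grown at permissive 25 °C to find synthetic lethal compounds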
Of the large screens only hits and unclear results are named; the others gave an inactive call (follow-up assays come after a bar, where shown).

COc1ccc(S(=O)(=O)N2CCC(O)(c3ccc(Cl)cc3)CC2)cc1	none (no result: PfHsp90 yeast 2)
O=C(Nc1cccc(-c2cccc(F)c2)c1)C1CCN(C2CCOCC2)CC1	tim10-1 inh 43 | tim10-1 confirm inactive
O=C(COc1ccc([N+](=O)[O-])cc1)N1CCN(c2nnc(-c3ccccc3)c3ccccc23)CC1	none
S=C(NCC1CCCCC1)Nc1cccnc1	tim10-1 inh 52.7 | tim10-1 confirm 42.8
COc1ccc2nc(NC(=O)C3=NN(c4ccccc4)C(=O)CC3)sc2c1	tim10-1 inh 43 | tim10-1 confirm inactive
Cc1ccc(S(=O)(=O)Nc2c(C)ccc3nsnc23)cc1	tim10-1 inh 42.4 | tim10-1 confirm inactive
CN(C(=O)CCN1C(=O)c2ccccc2C1=O)c1ccccc1	none
CC1(C)CC(=O)C2=C(C1)OC1=C(C(=O)CC(C)(C)C1)C2c1ccc(O)cc1O	tim10-1 inh 44 | tim10-1 confirm 35
COc1cc(NC(=O)C2CCC(CNS(=O)(=O)c3csc(C(N)=O)c3)CC2)cc(OC)c1 (stereo not drawn)	none
Cc1ccc([C@H]2C[C@@H](O)[C@H](n3cc(C4CC4)nn3)CN2C(=O)c2cccs2)cc1	none (no result: SKKanGAS inh, tim10-1 inh, tim23-1 inh, TIM10 inh, PfHsp90 yeast 2)
Cc1n[nH]c(=S)n1/N=C/c1cccc(OCc2ccccc2)c1	tim10-1 inh 41 | tim10-1 confirm inactive
O=C(CSc1n[nH]c(=O)n1-c1ccccc1)N1CCOCC1	none
O=C(c1ccc(N2C(=O)CCC2=O)cc1)N1CCCSC1=Nc1ccccc1	none (no result: SKKanGAS inh, tim10-1 inh, tim23-1 inh, TIM10 inh, PfHsp90 yeast 2)
COc1cccc(C(=O)N(C)c2nnc(-c3ccncc3)s2)c1	none
O=C(NCCc1ccc(Cl)cc1)c1ccc(S(=O)(=O)N2CCCC2)cc1	tim10-1 inh 48 | tim10-1 confirm 45
CCCCOc1ccccc1C(=O)N(Cc1ccco1)C1CCS(=O)(=O)C1 (stereo not drawn)	none
CCNC(=O)COc1ccc(/C=C2\COc3ccccc3C2=O)cc1OC	tim10-1 inh 46 | tim10-1 confirm inactive
N#Cc1c(-n2cccc2/C=N/O)sc2c1CCCC2	tim10-1 inh 41 | tim10-1 confirm 43
C(=N/Nc1nc(-c2ccccc2)cc(-c2ccccc2)n1)/c1cccnc1	none
COc1cccc(-c2nc3ccc(O)cc3c(=O)o2)c1	tim10-1 inh 55 | tim10-1 confirm inactive
CC(C)c1nnc2c(N(C)S(=O)(=O)c3ccccc3)nc3ccccc3n12	tim10-1 inh 43 | tim10-1 confirm inactive
CCOC(=O)CC[C@H](NC(=O)Cn1cnc(C(=O)Nc2ccc(C)c(C)c2)n1)C(=O)OCC	none (no result: SKKanGAS inh)
CC1(C)CC2CC(C)(CN2C(=O)C23CCC(C)(C(=O)C2)C3(C)C)C1 (stereo not drawn)	tim10-1 inh 43 | tim10-1 confirm inactive
Cc1ccccc1C(=O)/C=C1/c2ccccc2CC(C)(C)N1C	tim10-1 inh 41.9 (no result: PfHsp90 yeast 2) | tim10-1 confirm inactive
COc1ccc(/C=C/C(=O)c2nc3ccccc3n2CC(=O)c2ccc(OC)cc2)cc1	tim10-1 inh 41 | tim10-1 confirm 37
CCOc1ccc(CNC(=S)N/N=C/c2ccc(OC)c(OC)c2)cc1	none
CN1/C(=C\C(=O)c2ccco2)c2ccccc2CC1(C)C	tim10-1 inh 46.6 | tim10-1 confirm inactive
O=C(NC1CCCN(c2ccc(C(F)(F)F)cn2)C1)c1ccncc1 (stereo not drawn)	none
O=C(NCCc1c[nH]c2ccccc12)c1cc2sccc2n1Cc1ccccc1	none (no result: PfHsp90 yeast 2)
CC1=NN(c2nc(-c3ccc(Cl)cc3)cs2)C(=O)C1	tim10-1 inh 63 | tim10-1 confirm 29
CC(C)(C)NS(=O)(=O)c1cc(C(=O)Nc2sccc2C#N)ccc1Cl	none
O=C(c1ccccc1Br)N1N=C(c2ccccc2)CC1c1ccccc1F (stereo not drawn)	tim10-1 inh 50.5 | tim10-1 confirm 48.0
COc1ccc(-c2csc(NC(=O)Cc3cccc4ccccc34)c2C(=O)O)cc1	none (no result: tim10-1 inh, tim23-1 inh, TIM10 inh)
Cc1onc(-c2ccccc2Cl)c1C(=O)NCc1nnnn1-c1ccc(F)c(F)c1	none (no result: SKKanGAS inh, tim10-1 inh, tim23-1 inh, TIM10 inh, PfHsp90 yeast 2)
NS(=O)(=O)c1ccc(NC(=S)NNC(=O)c2ccc(Br)o2)cc1	none
COC(=O)c1ccccc1NC(=O)c1sc(=S)n(C)c1N	tim10-1 inh 46 | tim10-1 confirm inactive
CCOC(=O)/C(=N/Nc1ccccc1)c1csc(Nc2ccccc2)n1	SKKanGAS inh 91, tim10-1 inh 48 | tim10-1 confirm inactive
CCCc1nc2nc(C)c(NS(=O)(=O)c3ccc(C)c(C)c3)c(=O)n2[nH]1	none (no result: SKKanGAS inh, tim10-1 inh, tim23-1 inh, TIM10 inh, PfHsp90 yeast 2)
COc1ccc([N+](=O)[O-])cc1NCc1ccccc1	tim10-1 inh 42.7 | tim10-1 confirm inactive
CS(=O)(=O)Nc1ccc(C2=NN(S(C)(=O)=O)C(c3ccc4c(c3)OCO4)C2)cc1 (stereo not drawn)	none
O=C1c2ccccc2C2N1CCCN2C(=O)c1sc2ccccc2c1Cl (stereo not drawn)	none (no result: SKKanGAS inh, tim10-1 inh, tim23-1 inh, TIM10 inh, PfHsp90 yeast 2)
COc1ccc2cc3cc(C(=O)N(C)C4CCCCC4)oc3nc2c1	tim10-1 inh 45 | tim10-1 confirm inactive
CCn1c(=O)c2c(n3c(=S)[nH]nc13)-c1ccccc1CC21CCCCC1	none
O=C(Cc1ccc2c(c1)OCCO2)Nc1cc(C(F)(F)F)ccc1N1CCOCC1	tim10-1 inh 41.3 (no result: SKKanGAS inh) | tim10-1 confirm inactive
Cc1cccc(/C=N/n2c(COc3ccccc3)n[nH]c2=S)c1	tim10-1 inh 43 | tim10-1 confirm 37
CCCCc1ccc(NC2=NCC(=O)N2CCc2ccccc2)cc1	none
Cn1cnc([N+](=O)[O-])c1S(=O)(=O)c1cccc(Cl)c1	none
CNC(=O)COC(=O)/C=C/c1cn(-c2ccccc2)nc1-c1ccc2c(c1)OCCO2	tim10-1 inh 41.1 (no result: PfHsp90 yeast 2) | tim10-1 confirm 28.5
CCCCC(CCC(=O)O)(C(=O)OCC)c1csc(Nc2ccccc2)n1 (stereo not drawn)	tim10-1 inh 42 | tim10-1 confirm inactive
c1cnc(N2CC[N+]3(CCCC3)CC2)nc1	none
CCOC(=O)CC1=CCc2c1ccc(OC)c2OC	none (no result: SKKanGAS inh, tim10-1 inh, tim23-1 inh, TIM10 inh)
CNCc1ccccc1Sc1cccc2ccccc12	tim10-1 inh 41 | tim10-1 confirm inactive
COC(=O)C(CC(=O)c1ccc(Br)cc1)n1ccnc1 (stereo not drawn)	tim10-1 inh 72 (no result: PfHsp90 yeast 2, V-ATPase pH) | tim10-1 confirm 44
CN1CCN(C(c2ccc(F)cc2)c2ccc3cccnc3c2O)CC1 (stereo not drawn)	none (no result: SKKanGAS inh, tim10-1 inh, tim23-1 inh, TIM10 inh)
CSc1ccccc1C(=O)NC1CCCN(c2ccc(C(F)(F)F)cn2)C1 (stereo not drawn)	tim10-1 inh 43 | tim10-1 confirm inactive
O=Cc1ccc(OC(=O)c2cc(Cl)nc3ccccc23)cc1	tim10-1 inh 44 | tim10-1 confirm inactive
